Data on 9 compounds can be found in PubChem BioAssay (NCI).

This is part of a sample that, as a whole, favours compounds with a hit. Of some 83,000 tested, about 20% had one in any assay.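 Cell lines were cultured in 96-well plates, exposed to a single compound concentration, and assessed for percent growth 48 hours later.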 A number with no mark means an inactive call. The source made the active and inactive calls. The calls were made as follows: active = growth percent below 10; inactive = the rest.

What all share (experiment): NCI-60 one-dose screen, 48 h (100 = growth as untreated, 0 = no growth, -100 = all killed)
Holding throughout (details): 10 µM unless noted

Experiment [1] concerns NCI-H23 lung.
In experiment [2] the test system is NCI-H226 lung.
Experiment [3] has as its system NCI-H322M lung.
The subject of experiment [4] is HOP-62 NSCLC.
Experiment [5] relates to HOP-92 NSCLC.
The test system of experiment [6] is NCI-H522 lung.
Experiment [7] deals with A549/ATCC NSCLC.
Experiment [8] relates to 786-0 renal.
In experiment [9] the test system is COLO 205 colon.
Experiment [10] has as its system DU-145 prostate.
Experiment [11] deals with K-562 leukemia.
Experiment [12] has as its system MALME-3M melanoma.
Experiment [13] concerns MDA-MB-231 breast.
The test system of experiment [14] is RXF 393 renal.
In experiment [15] the test system is SF-268 CNS.
For experiment [16], the system named is SF-295 CNS.
For experiment [17], the system named is SF-539 CNS.
The test system of experiment [18] is UACC-257 melanoma.
Experiment [19] has as its system M14 melanoma.
In experiment [20] the test system is NCI-H460 lung.

As for `CN1CCC(CN2c3ccccc3Sc3ccccc32)C1` (stereo not drawn), the growth in experiment [1] is 88.9%; in experiment [2], 111%; in [3], 86.3%; in [4] it was 91.5%; in experiment [5] it was -0.214% (active); in experiment [6], 86.2%. For the same compound, the growth in experiment [7] is 90.7%; in experiment [8], 69%; in experiment [9], 84.6%; in experiment [10], 92.4%; in [11] it was 38%; in experiment [12] it was 79.8%. For the same compound, the growth in [13] is 59.5%; in experiment [14], 91.4%; in experiment [15], 89.2%; in [16], 95.7%; in experiment [17], 86.3%; in [18] it was 88.6%. In experiment [19], the growth was 73.6%.
With `O=C(c1ccccc1)C(O)C(Br)(CBr)c1ccccc1` (stereo not drawn), the growth in experiment [1] was 74.9%; in experiment [2] it was 90.2%; in experiment [3], 101%; in experiment [4], 107%; in [5] it was 47.2%; in experiment [6], -30.8% (active). The growth is 88.5% in experiment [7]; 105% in experiment [8]; 120% in experiment [9]; 87.1% in experiment [10]; 50.8% in experiment [11]; 99.9% in experiment [12]. Moreover, the growth is 91.6% in experiment [13]; 105% in experiment [14]; 98.8% in [15]; 103% in experiment [16]; 107% in [17]; 72.5% in experiment [18]. The growth in experiment [19] is 82.6%.
Consider `NCCCN(CCCN)CCCNCc1c2ccccc2c(CNCCCN(CCCN)CCCN)c2ccccc12`, for which the growth was 92.2% in experiment [1]; 87.2% in [2]; 84.4% in experiment [3]; 87.2% in experiment [4]; 95.9% in [5]; 89.7% in [6]. Besides, the growth in experiment [7] was 95.2%; in [8] it was 99.1%; in experiment [9] it was 95.9%; in experiment [10] it was 100%; in experiment [11], 83.3%; in experiment [12], 51.7%. Also, the growth was 102% in [13]; 98.4% in [14]; 88.7% in experiment [15]; 100% in [16]; 91.8% in experiment [17]; 93.2% in experiment [18]. Also, in experiment [19], the growth is 98.8%.
Turning to `C=C(C(N)=O)C(N)C(=O)O` (stereo not drawn), the growth in [1] was 110%; in [2] it was 112%; in experiment [3] it was 100%; in experiment [4], 110%; in [20] it was 108%; in [6] it was 100%. Also, the growth was 107% in [7]; 92.8% in experiment [8]; 99.9% in experiment [10]; 100% in experiment [11]; 98% in experiment [12]; 108% in [13]. The growth is 111% in experiment [14]; 106% in [15]; 112% in experiment [16]; 110% in experiment [17]; 112% in experiment [18]; 90.7% in experiment [19].
On to `S=C=Nc1ccc(N2CCOCC2)cc1`, for which the growth is 92.1% in experiment [1]; 86% in [2]; 96.1% in experiment [3]; 89.6% in experiment [4]; 74.4% in [6]; 89.8% in [7]. Also, the growth in [8] is 89.8%; in experiment [9], 97.4%; in experiment [10], 108%; in experiment [11] it was 89.6%; in experiment [12] it was 82.3%; in [13], 97.3%. Further, the growth was 72.2% in experiment [14]; 99.9% in [15]; 84.8% in [16]; 89.5% in experiment [17]; 88.7% in [18]; 93% in experiment [19].
Take `NC(=Nc1nc(-c2ccccn2)cc2ccccc12)c1ccccn1`: the growth is -90.1% (active) in experiment [1]; 21.4% in experiment [2]; 21.6% in experiment [3]; 1.13% (active) in [20]; -2.84% (active) in experiment [5]; 36.3% in experiment [6]. Besides, the growth was -54.2% (active) in [7]; 3.78% (active) in experiment [8]; 6.29% (active) in experiment [9]; 1.76% (active) in [10]; -22.8% (active) in experiment [11]; 19% in experiment [12]. Moreover, the growth was 47.8% in experiment [13]; 1.1% (active) in experiment [14]; 13.1% in experiment [15]; 17.9% in experiment [16]; -18.6% (active) in [17]; -4.44% (active) in experiment [18]. The growth in experiment [19] is -55% (active).
For `Oc1ccc(Br)cc1Sc1cc(Br)ccc1O`, the growth in experiment [1] is 9.64% (active); in experiment [2] it was 98.2%; in [3] it was 92%; in experiment [4] it was 84.7%; in experiment [7] it was 50.6%; in experiment [8], 100%. In addition, the growth in experiment [9] was 113%; in [10] it was 76.4%; in experiment [11], 49.2%; in experiment [12] it was 40.9%; in [13], 56.7%; in experiment [14] it was 76.8%. Besides, the growth was 55.3% in experiment [15]; 98.9% in experiment [16]; 45.3% in [17]; 52.1% in experiment [18]; 39.9% in experiment [19].
On to `CCCCCCCCCCCCN1C(C)=CS/C1=C\C=C\c1scc(C)[n+]1CCCCCCCCCCCC`, for which the growth was 10.8% in experiment [1]; 40.6% in experiment [2]; 96.8% in experiment [3]; 35.5% in [4]; 3.47% (active) in experiment [6]; 16.6% in [7]. Moreover, the growth was 37.3% in [8]; 8.86% (active) in [9]; 43% in experiment [10]; 4.52% (active) in experiment [11]; 29.9% in experiment [12]; 20.2% in experiment [13]. Further, the growth is 40.3% in experiment [15]; -21.5% (active) in [16]; 44.4% in experiment [17]; -14.2% (active) in [18]; 30.5% in experiment [19].
Turning to `Fc1ccc(NCCS)cc1`, the growth in experiment [1] was 97.4%; in experiment [2], 104%; in experiment [3], 103%; in experiment [4] it was 99.6%; in experiment [5], 103%; in [6] it was 90%. Besides, the growth was 92.7% in [7]; 108% in experiment [9]; 107% in experiment [10]; 101% in [11]; 108% in experiment [12]; 102% in [13]. Also, the growth in [14] was 108%; in [15], 102%; in [17] it was 103%; in experiment [18], 102%; in [19], 103%.
